Measurements reported in PubChem BioAssay AID1159580 (chemical genetic matrix, 2015).
The campaign covered roughly 5,500 compounds. About 2,000 (36%) were called active. Another 18% or so got no clear call; they are omitted. Cut-off read from the data, not from the text of the source: active = normalized growth mostly below about 0.91 (no sharp cut-off); inconclusive = no clear call, values can overlap the other calls; inactive = mostly above about 0.92. The list shows a part of the results.

Assay: chemical genetic growth profiling, strain panel (AID 1159580);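 note: tested at 20 µM; growth read once vehicle control cultures reached saturation at 30 °C; 1 = growth at the plate median or of vehicle wells; lower values mean less growth of the strain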
Settings: growth OD

Measured: normalized growth

O=C1c2ccccc2-c2cccc3cccc1c23
active: S. cerevisiae deletion strains, locus YAL026C, strain drs2, hits give low values 0.896 | S. cerevisiae deletion strains, locus YBL061C, strain skt5, hits give low values 0.88 | S. cerevisiae deletion strains, locus YBR009C, strain hhf1, hits give low values 0.849 | S. cerevisiae deletion strains, locus YBR023C, strain chs3, hits give low values 0.855 | S. cerevisiae deletion strains, locus YBR231C, strain swc5, hits give low values 0.78 | S. cerevisiae deletion strains, locus YBR279W, strain paf1, hits give low values 0.884 | S. cerevisiae deletion strains, locus YCL011C, strain gbp2, hits give low values 0.874 | S. cerevisiae deletion strains, locus YCL016C, strain dcc1, hits give low values 0.823 | S. cerevisiae deletion strains, locus YCL061C, strain MRC1, hits give low values 0.867 | S. cerevisiae deletion strains, locus YCL069W, strain vba3, hits give low values 0.924 | S. cerevisiae deletion strains, locus YDR137W, strain rgp1, hits give low values 0.756 | S. cerevisiae deletion strains, locus YDR195W, strain ref2 1.44 [resistant] | S. cerevisiae deletion strains, locus YDR392W, strain spt3, hits give low values 0.483 | S. cerevisiae deletion strains, locus YER155C, strain BEM2 (second series), hits give low values 0.716 | S. cerevisiae deletion strains, locus YFR010W, strain ubp6, hits give low values 0.833 | S. cerevisiae deletion strains, locus YGL173C, strain kem1, hits give low values 0.853 | S. cerevisiae deletion strains, locus YGL240W, strain doc1, hits give low values 0.868 | S. cerevisiae deletion strains, locus YGL253W, strain hxk2, hits give low values 0.822 | S. cerevisiae deletion strains, locus YHR013C, strain ard1, hits give low values 0.737 | S. cerevisiae deletion strains, locus YHR142W, strain chs7, hits give low values 0.62 | S. cerevisiae deletion strains, locus YJL092W, strain hpr5, hits give low values 0.899 | S. cerevisiae deletion strains, locus YJL095W, strain BCK1 (second series), hits give low values 0.854 | S. cerevisiae deletion strains, locus YJL164C, strain tpk1, hits give low values 0.868 | S. cerevisiae deletion strains, locus YJL166W, strain qcr8, hits give low values 0.841 | S. cerevisiae deletion strains, locus YKL160W, strain elf1, hits give low values 0.829 | S. cerevisiae deletion strains, locus YLL001W, strain dnm1, hits give low values 0.89 | S. cerevisiae deletion strains, locus YLR027C, strain aat2, hits give low values 0.875 | S. cerevisiae deletion strains, locus YLR221C, strain rsa3, hits give low values 0.875 | S. cerevisiae deletion strains, locus YLR258W, strain gsy2, hits give low values 0.9 | S. cerevisiae deletion strains, locus YLR262C, strain YPT6 (second series), hits give low values 0.747 | S. cerevisiae deletion strains, locus YLR320W, strain mms22, hits give low values 0.714 | S. cerevisiae deletion strains, locus YMR058W, strain fet3, hits give low values 0.746 | S. cerevisiae deletion strains, locus YNL071W, strain lat1, hits give low values 0.685 | S. cerevisiae deletion strains, locus YNL248C, strain rpa49, hits give low values 0.677 | S. cerevisiae deletion strains, locus YOR070C, strain gyp1, hits give low values 0.904 | S. cerevisiae deletion strains, locus YOR083W, strain WHI5, hits give low values 0.786 | S. cerevisiae deletion strains, locus YOR106W, strain vam3, hits give low values 0.693 | S. cerevisiae deletion strains, locus YOR270C, strain vph1, hits give low values 0.341 | S. cerevisiae deletion strains, locus YOR290C, strain snf2, hits give low values 0.856 | S. cerevisiae deletion strains, locus YPL051W, strain arl3, hits give low values 0.739 | S. cerevisiae deletion strains, locus YPL078C, strain atp4, hits give low values 0.787 | S. cerevisiae deletion strains, locus YPL106C, strain sse1, hits give low values 0.74
inactive: S. cerevisiae deletion strains, locus YAL021C, strain ccr4, hits give low values 0.946 | S. cerevisiae deletion strains, locus YAL030W, strain snc1, hits give low values 0.954 | S. cerevisiae deletion strains, locus YBR171W, strain sec66, hits give low values 0.964 | S. cerevisiae deletion strains, locus YCR088W, strain abp1, hits give low values 1.01 | S. cerevisiae deletion strains, locus YDL005C, strain med2, hits give low values 0.961 | S. cerevisiae deletion strains, locus YDL040C, strain nat1, hits give low values 0.974 | S. cerevisiae deletion strains, locus YDR001C, strain nth1, hits give low values 0.988 | S. cerevisiae deletion strains, locus YDR069C, strain doa4, hits give low values 0.905 | S. cerevisiae deletion strains, locus YDR159W, strain sac3, hits give low values 0.881 | S. cerevisiae deletion strains, locus YDR297W, strain sur2, hits give low values 0.965 | S. cerevisiae deletion strains, locus YDR334W, strain swr1, hits give low values 0.923 | S. cerevisiae deletion strains, locus YDR335W, strain msn5, hits give low values 0.952 | S. cerevisiae deletion strains, locus YEL003W, strain gim4, hits give low values 0.967 | S. cerevisiae deletion strains, locus YEL037C, strain rad23, hits give low values 0.945 | S. cerevisiae deletion strains, locus YEL061C, strain CIN8 (second series), hits give low values 0.953 | S. cerevisiae deletion strains, locus YER015W, strain faa2, hits give low values 0.939 | S. cerevisiae deletion strains, locus YER016W, strain bim1, hits give low values 0.977 | S. cerevisiae deletion strains, locus YER111C, strain swi4, hits give low values 0.968 | S. cerevisiae deletion strains, locus YGL167C, strain pmr1, hits give low values 0.97 | S. cerevisiae deletion strains, locus YGL227W, strain vid30, hits give low values 0.99 | S. cerevisiae deletion strains, locus YHR027C, strain rpn1, hits give low values 0.956 | S. cerevisiae deletion strains, locus YJL115W, strain asf1, hits give low values 0.91 | S. cerevisiae deletion strains, locus YJL129C, strain trk1, hits give low values 1.02 | S. cerevisiae deletion strains, locus YJL154C, strain vps35, hits give low values 0.988 | S. cerevisiae deletion strains, locus YKR026C, strain gcn3, hits give low values 0.965 | S. cerevisiae deletion strains, locus YKR091W, strain srl3, hits give low values 0.977 | S. cerevisiae deletion strains, locus YLL026W, hits give low values 0.932 | S. cerevisiae deletion strains, locus YLL041C, strain sdh2, hits give low values 0.994 | S. cerevisiae deletion strains, locus YLR342W, strain FKS1, hits give low values 0.966 | S. cerevisiae deletion strains, locus YLR357W, strain rsc2, hits give low values 0.985 | S. cerevisiae deletion strains, locus YLR370C, strain arc18, hits give low values 0.931 | S. cerevisiae deletion strains, locus YLR384C, strain iki3, hits give low values 0.978 | S. cerevisiae deletion strains, locus YML120C, strain ndi1, hits give low values 0.949 | S. cerevisiae deletion strains, locus YMR125W, strain sto1, hits give low values 0.9 | S. cerevisiae deletion strains, locus YMR129W, hits give low values 0.973 | S. cerevisiae deletion strains, locus YMR205C, strain PFK2, hits give low values 0.935 | S. cerevisiae deletion strains, locus YMR231W, strain pep5, hits give low values 0.954 | S. cerevisiae deletion strains, locus YNL209W, strain ssb2, hits give low values 0.928 | S. cerevisiae deletion strains, locus YNL322C, strain KRE1 (second series), hits give low values 0.966 | S. cerevisiae deletion strains, locus YNR049C, strain mso1, hits give low values 0.986 | S. cerevisiae deletion strains, locus YOR001W, strain rrp6, hits give low values 0.911 | S. cerevisiae deletion strains, locus YOR080W, strain dia2, hits give low values 0.981 | S. cerevisiae deletion strains, locus YOR265W, strain rbl2, hits give low values 0.967 | S. cerevisiae deletion strains, locus YPL240C, strain hsp82, hits give low values 0.979

O=S(=O)(O)c1cccc2cccc(Cl)c12
inactive: S. cerevisiae deletion strains, locus YAL013W, strain DEP1, hits give low values 1.01 | S. cerevisiae deletion strains, locus YBR229C, strain ROT2, hits give low values 1.01 | S. cerevisiae deletion strains, locus YDL101C, strain DUN1, hits give low values 0.984 | S. cerevisiae deletion strains, locus YDR150W, strain NUM1, hits give low values 0.93 | S. cerevisiae deletion strains, locus YEL061C, strain CIN8, hits give low values 0.998 | S. cerevisiae deletion strains, locus YGR078C, strain PAC10, hits give low values 1 | S. cerevisiae deletion strains, locus YHR030C, strain SLT2, hits give low values 0.985 | S. cerevisiae deletion strains, locus YHR087W, strain rtc3, hits give low values 1.06 | S. cerevisiae deletion strains, locus YJL187C, strain SWE1, hits give low values 1 | S. cerevisiae deletion strains, locus YJR043C, strain POL32, hits give low values 0.993 | S. cerevisiae deletion strains, locus YJR075W, strain HOC1, hits give low values 0.999 | S. cerevisiae deletion strains, locus YLR039C, strain RIC1, hits give low values 0.996 | S. cerevisiae deletion strains, locus YLR058C, strain SHM2 (second series), hits give low values 1.01 | S. cerevisiae deletion strains, locus YLR085C, strain ARP6, hits give low values 1.03 | S. cerevisiae deletion strains, locus YLR262C, strain YPT6, hits give low values 1.01 | S. cerevisiae deletion strains, locus YML094W, strain GIM5, hits give low values 1.03 | S. cerevisiae deletion strains, locus YMR219W, strain ESC1, hits give low values 1.02 | S. cerevisiae deletion strains, locus YMR263W, strain SAP30, hits give low values 1.01 | S. cerevisiae deletion strains, locus YMR307W, strain GAS1, hits give low values 0.996 | S. cerevisiae deletion strains, locus YNL153C, strain GIM3, hits give low values 0.999 | S. cerevisiae deletion strains, locus YNL298W, strain CLA4 (second series), hits give low values 1.02 | S. cerevisiae deletion strains, locus YNL322C, strain KRE1, hits give low values 1 | S. cerevisiae deletion strains, locus YNR030W, strain Alg12, hits give low values 1.03 | S. cerevisiae deletion strains, locus YPL055C, strain LGE1, hits give low values 1.02 | S. cerevisiae deletion strains, locus YPL241C, strain CIN2, hits give low values 1.01 | S. cerevisiae deletion strains, locus YPR135W, strain CTF4, hits give low values 0.973 | S. cerevisiae strains, strain wild type, hits give low values 0.984
